# Measured values published in PubChem BioAssay (Tox21).
# Inconclusive results are not listed. A call without a number means that no potency is given here. Values without a mark were called inactive. Activity calls are given as the source filed them. The call rests on the fitted dose curve; in most records, active means well fitted cell-killing curve with a large enough effect in the repeat runs; inconclusive means weak or mixed curves, or effect the other way; inactive means no such curve, though single readings can be large or run the other way.
# Assay: qHTS assay to identify small molecule antagonists of the sonic hedgehog signaling (Shh) pathway - cell viability counter screen (AID 1259367); further: nearly all actives have a fitted effect of over 55% in size
# Conditions: NIH/3T3 Gli1-Luc viability, CellTiter-Fluor, 24 h; series mostly up to 92.4 µM
# Excerpt: National Center for Advancing Translational Sciences [NCATS]
# NIH Chemical Genomics Center [NCGC]
# U.S. Environmental Protection Agency [EPA]
# National Institutes of Environmental Health Sciences [NIEHS]
# National Toxicology Program [NTP]
# U.S. Food and Drug Administration [FDA]
# The sonic hedgehog (Shh) pathway is essential for normal embryonic development. Dysregulation of the Shh pathway can cause severe developmental defects in organs. Therefore chemicals that interfere with the pathway are potential developmental toxicants. A cell line designated 3T3Gli1-Luc (DMB/OARSA/CFSAN/FDA, Laurel, MD), a NIH/3T3 derived clone containing stably integrated Gli1-Luc reporter is used to detect chemical interference of the Shh pathway, by changes in the expression of the firefly Luc gene under the control of the Gli1 transcriptional response element. This cell line was used to screen Tox21 libraries for identifying and prioritizing the potential developmental toxicants that interfere Shh pathway. Conditioned medium-stimulated mode was used to screen for chemicals inhibiting Shh signaling. The cytotoxicity of the compounds was tested in parallel by measuring the cell viability using CellTiter-Fluor assay system (Promega, Madison, WI) in the same wells.
# Tox21 Assay Protocol Summary:
# 3T3 Gli1-Luc cells were dispensed at 2,000 per well in 5uL of culture medium into white solid bottom 1536-well plates (Greiner Bio-One, Monroe, NC) using a Multidrop Combi (Thermo Scientific, Waltham, MA) dispenser. The assay plates were incubated at 37 C and 5% CO2 for 4hr, and then 23nL of compounds dissolved in DMSO and positive control were transferred using a Pintool station (Wako, San Diego, CA). The compound transfer was followed by the addition of 1ul conditioned medium or assay buffer using two separate tips of Flying Reagent Dispenser (FRD, Aurora Discovery, San Diego, CA). The assay plates were incubated at 37C and 5% CO2 for 24hr. For viability read, after 23hr of compound treatment, 1uL of CellTiter-Fluor reagent (Promega Corporation, Madison, WI) was added to each well of the assay plates using Flying Reagent Dispenser (FRD, Aurora Discovery, San Diego, CA) and incubated the assay plates at 37C for 1hr. The fluorescence signal was quantified using a ViewLux plate reader (Perkin Elmer, Shelton, CT).
# Potency means the concentration at half of the fitted maximal effect.
Structure (SMILES),"viability change, negative = cytotoxic",Potency
Clc1cc2c(cc1Cl)Oc1cc(Cl)c(Cl)cc1O2,1.51% [at 0.349 µM],
CN(CCO)CCO,,inactive
NC1(c2ccccc2)CCCCC1,,27.1 µM (active)
c1ccc2c(c1)CCNC2,,inactive
CNC(=O)NC(O)C(Cl)(Cl)Cl (stereo not given),,inactive
CCOc1cc(OP(=S)(OC)OC)nc(CC)n1,,inactive
C#CC(C)(C)O,,inactive
O=C(NC(=O)c1c(F)cccc1F)Nc1cc(Cl)c(F)c(Cl)c1F,,inactive
O=C(Cl)c1ccccc1,,inactive
Cc1cccc2sc3nncn3c12,,inactive
CC(C)(C1CCC(O)CC1)C1CCC(O)CC1 (stereo not given),,inactive
C[C@]12C=CC(=O)C=C1CC[C@@H]1[C@@H]2CC[C@@]2(C)[C@H]1CC[C@]2(C)O,,inactive
ClCCCCCCCl,,inactive
CCC(CC)(CNC(=O)CCCO)c1cccc(OC)c1,,inactive
N#CN,,inactive
Clc1ccc(C(Cl)(Cl)Cl)cn1,,inactive
Brc1c(Br)c(Br)c(Br)c(Br)c1Br,1.61% [at 8.39 µM],
CS(=O)(=O)Cl,,inactive
c1cncc([C@@H]2CCCCN2)c1,,inactive
CCc1ccc(C2CCNCC2)cc1,,inactive

Structure (SMILES),"viability change, negative = cytotoxic",Potency
CCC(=O)OC1(c2ccccc2)CCN(C)CC1,,inactive
CCNP(=S)(OC)O/C(C)=C/C(=O)OC(C)C (stereo not given),,inactive
CCCCS(=O)(=O)Cl,,inactive
CC1NCCOC1c1ccccc1 (stereo not given),,inactive
COc1cc(CCN)cc(OC)c1OC,,inactive
CCC(C)(C#N)N=NC(C)(C#N)CC (stereo not given),,inactive
CCN(CCO)CCn1c(Cc2ccccc2)nc2c1c(=O)n(C)c(=O)n2C,,inactive
CCCN1CCC[C@@H]2Cc3[nH]ncc3C[C@H]21,,inactive
CCC(C(N)=O)N1CCCC1=O (stereo not given),,inactive
COc1cc(CC(C)N)cc(OC)c1OC (stereo not given),,inactive
CC(=NC#N)N(C)Cc1ccc(Cl)nc1,,inactive
CC1=C2[C@H]3OC(=O)[C@@H](C)[C@@H]3CC[C@@]2(C)C=CC1=O,,inactive
CCCOC(=O)c1cncn1C(C)c1ccccc1 (stereo not given),,inactive
C#CCOC(=O)/C=C(C)/C=C/CC(C)CCCC(C)C (stereo not given),,inactive
CC(O)CCl (stereo not given),,inactive
Cc1ccc2c(c1)C1CN(C)CCC1N2 (stereo not given),5.33% [at 19 µM],
O=P(O)(O)CN(CP(=O)(O)O)CP(=O)(O)O,,inactive
CCOP(=O)(CN(CCO)CCO)OCC,,inactive
CCOP(=S)(OCC)SCCl,,inactive
BrCC1CO1 (stereo not given),,inactive
